Experimental data as given in PubChem BioAssay (NCI).
The panel holds about 83,000 compounds, 20% with a hit somewhere; the sample as a whole holds those more often.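 Testing used 96-well plates and a 48-hour single-concentration exposure. Example: -40 means 40% of the starting cells died.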 Activity calls are given as the source filed them. Rule for the calls: active = growth percent below 10; inactive = the rest.

Experiments:
Assay in all cases: NCI-60 one-dose screen, 48 h (100 = growth as untreated, 0 = no growth, -100 = all killed)
Details in all cases: 10 µM unless noted
SK-MEL-2 melanoma = system: SK-MEL-2 melanoma
EKVX NSCLC = system: EKVX NSCLC
SN12C renal = system: SN12C renal
UO-31 renal = system: UO-31 renal
TK-10 renal = system: TK-10 renal
ACHN renal = system: ACHN renal
CAKI-1 renal = system: CAKI-1 renal
CCRF-CEM leukemia = system: CCRF-CEM leukemia
MOLT-4 leukemia = system: MOLT-4 leukemia
SR leukemia = system: SR leukemia
RPMI-8226 leukemia = system: RPMI-8226 leukemia
OVCAR-8 ovarian = system: OVCAR-8 ovarian
OVCAR-5 ovarian = system: OVCAR-5 ovarian
OVCAR-4 ovarian = system: OVCAR-4 ovarian
SK-OV-3 ovarian = system: SK-OV-3 ovarian
IGROV1 ovarian = system: IGROV1 ovarian
OVCAR-3 ovarian = system: OVCAR-3 ovarian
HS 578T breast = system: HS 578T breast
NCI/ADR-RES ovarian = system: NCI/ADR-RES ovarian

Measured: growth

O=C(Nc1ccc2cc3ccc(NC(=O)N4CCCCCC4)cc3nc2c1)N1CCCCCC1
active: SK-MEL-2 melanoma -69% | EKVX NSCLC -41% | SN12C renal -57.6% | UO-31 renal -85.4% | TK-10 renal -62.3% | ACHN renal -93.6% | CAKI-1 renal -64.7% | CCRF-CEM leukemia 8.09% | MOLT-4 leukemia -21.2% | SR leukemia 8.09% | RPMI-8226 leukemia -36.8% | OVCAR-8 ovarian -28.3% | OVCAR-5 ovarian 4.88% | OVCAR-4 ovarian -44.8% | SK-OV-3 ovarian -36.7% | IGROV1 ovarian -48.5% | OVCAR-3 ovarian -69.2% | HS 578T breast -33.2%
inactive: NCI/ADR-RES ovarian 36.7%

Clc1ccc2c(c1)c(-c1ccccc1)nc1nncn12
inactive: SK-MEL-2 melanoma 102% | EKVX NSCLC 109% | SN12C renal 104% | UO-31 renal 90.8% | TK-10 renal 114% | ACHN renal 117% | CAKI-1 renal 105% | CCRF-CEM leukemia 101% | MOLT-4 leukemia 96.7% | SR leukemia 83.8% | RPMI-8226 leukemia 103% | OVCAR-8 ovarian 106% | OVCAR-5 ovarian 115% | OVCAR-4 ovarian 121% | SK-OV-3 ovarian 107% | IGROV1 ovarian 109% | OVCAR-3 ovarian 110% | HS 578T breast 106% | NCI/ADR-RES ovarian 101%

CCCCCCCCOc1ccc(/C=N/Nc2cc(C)nc3ccc(Cl)cc23)cc1
active: SN12C renal -82.4% | TK-10 renal -35.7% | ACHN renal -1.15% | CCRF-CEM leukemia 2.23% | MOLT-4 leukemia -14.1% | SR leukemia -23.3% | RPMI-8226 leukemia -3.13% | OVCAR-8 ovarian -34.3% | OVCAR-4 ovarian -69.7% | IGROV1 ovarian -84.6% | OVCAR-3 ovarian -93.1% | NCI/ADR-RES ovarian -22%
inactive: SK-MEL-2 melanoma 95.6% | EKVX NSCLC 55.7% | UO-31 renal 79.2% | CAKI-1 renal 41.6% | OVCAR-5 ovarian 27.1% | SK-OV-3 ovarian 90.3% | HS 578T breast 46.9%

COc1cc2oc(-c3cccc(C(=O)Nc4ccc(Cl)cc4)c3)cc(=O)c2c(OC)c1OC
active: CAKI-1 renal 8.22% | SR leukemia 8.67% | RPMI-8226 leukemia -18.3%
inactive: SK-MEL-2 melanoma 31.4% | EKVX NSCLC 48.2% | SN12C renal 33.2% | UO-31 renal 23.2% | TK-10 renal 38.6% | ACHN renal 33.2% | CCRF-CEM leukemia 28.5% | MOLT-4 leukemia 36.1% | OVCAR-8 ovarian 23.5% | OVCAR-5 ovarian 57.5% | OVCAR-4 ovarian 60.5% | SK-OV-3 ovarian 33.6% | IGROV1 ovarian 25.5% | OVCAR-3 ovarian 43.1% | HS 578T breast 33% | NCI/ADR-RES ovarian 26.2%

CCCCCCCCCCCC(=O)C(CCCCCCCCCC)C(=O)Nc1ccccc1 (stereo not given)
inactive: SK-MEL-2 melanoma 98.8% | EKVX NSCLC 108% | SN12C renal 98.1% | UO-31 renal 86.1% | TK-10 renal 95.1% | ACHN renal 100% | CAKI-1 renal 97% | CCRF-CEM leukemia 103% | MOLT-4 leukemia 89.3% | SR leukemia 99.7% | RPMI-8226 leukemia 99.2% | OVCAR-8 ovarian 103% | OVCAR-5 ovarian 101% | OVCAR-4 ovarian 102% | SK-OV-3 ovarian 108% | IGROV1 ovarian 89.2% | OVCAR-3 ovarian 112% | HS 578T breast 96.8% | NCI/ADR-RES ovarian 102%

CC(=O)OCCCCCNc1ccccc1
inactive: SK-MEL-2 melanoma 102% | EKVX NSCLC 104% | SN12C renal 103% | UO-31 renal 88.1% | TK-10 renal 107% | ACHN renal 101% | CAKI-1 renal 95.7% | CCRF-CEM leukemia 103% | MOLT-4 leukemia 91.3% | SR leukemia 88.4% | RPMI-8226 leukemia 111% | OVCAR-8 ovarian 108% | OVCAR-5 ovarian 97.5% | OVCAR-4 ovarian 92.8% | SK-OV-3 ovarian 109% | IGROV1 ovarian 118% | OVCAR-3 ovarian 105% | HS 578T breast 107% | NCI/ADR-RES ovarian 102%

O=C1CCCN1c1cccc2cccnc12
inactive: SK-MEL-2 melanoma 104% | EKVX NSCLC 91.5% | SN12C renal 102% | UO-31 renal 81.2% | TK-10 renal 88.5% | ACHN renal 102% | CAKI-1 renal 91.9% | CCRF-CEM leukemia 107% | MOLT-4 leukemia 102% | SR leukemia 101% | RPMI-8226 leukemia 102% | OVCAR-8 ovarian 103% | OVCAR-5 ovarian 109% | OVCAR-4 ovarian 110% | SK-OV-3 ovarian 114% | IGROV1 ovarian 107% | OVCAR-3 ovarian 110% | HS 578T breast 97.3% | NCI/ADR-RES ovarian 99.3%

COc1cc2c(cc1[N+](=O)[O-])-c1ccc([N+](=O)[O-])cc1/C2=N/NC(N)=S
inactive: SK-MEL-2 melanoma 87.8% | EKVX NSCLC 68.5% | SN12C renal 67.1% | UO-31 renal 29.6% | TK-10 renal 77.4% | ACHN renal 37.4% | CAKI-1 renal 64.1% | CCRF-CEM leukemia 56.6% | MOLT-4 leukemia 60.1% | SR leukemia 42.6% | RPMI-8226 leukemia 66.1% | OVCAR-8 ovarian 51.9% | OVCAR-5 ovarian 98.9% | OVCAR-4 ovarian 57.6% | SK-OV-3 ovarian 96.5% | IGROV1 ovarian 47.9% | OVCAR-3 ovarian 73.7% | HS 578T breast 77.3% | NCI/ADR-RES ovarian 69.6%

N#Cc1ccc(-c2ccc3c(c2)NC(=O)/C3=C\c2ccc[nH]2)cc1
inactive: SK-MEL-2 melanoma 89.3% | EKVX NSCLC 26.5% | SN12C renal 95.8% | UO-31 renal 72% | TK-10 renal 54.4% | ACHN renal 101% | CAKI-1 renal 82.4% | CCRF-CEM leukemia 103% | MOLT-4 leukemia 109% | SR leukemia 22.2% | RPMI-8226 leukemia 101% | OVCAR-8 ovarian 101% | OVCAR-5 ovarian 43.2% | OVCAR-4 ovarian 43.3% | SK-OV-3 ovarian 62.6% | IGROV1 ovarian 66.2% | OVCAR-3 ovarian 88.8% | HS 578T breast 103% | NCI/ADR-RES ovarian 100%

Cc1nn(-c2ccccc2)c(N2CCOCC2)c1/C=N/N=c1\sc2ccccc2n1C
inactive: SK-MEL-2 melanoma 105% | EKVX NSCLC 82.2% | SN12C renal 81.7% | UO-31 renal 65.2% | TK-10 renal 129% | ACHN renal 82.4% | CAKI-1 renal 67.3% | CCRF-CEM leukemia 67.3% | MOLT-4 leukemia 58.6% | SR leukemia 36.7% | RPMI-8226 leukemia 52.9% | OVCAR-8 ovarian 93.9% | OVCAR-5 ovarian 82% | OVCAR-4 ovarian 98.6% | SK-OV-3 ovarian 76.9% | IGROV1 ovarian 89.5% | OVCAR-3 ovarian 104% | HS 578T breast 91.2% | NCI/ADR-RES ovarian 94.9%

c1ccc(-c2nn(-c3ccccc3)[n+](-c3cccc4ccccc34)n2)cc1
inactive: EKVX NSCLC 11.8% | SN12C renal 32.7% | UO-31 renal 69.1% | TK-10 renal 40.4% | ACHN renal 72.2% | CAKI-1 renal 90.3% | CCRF-CEM leukemia 18.7% | MOLT-4 leukemia 18.9% | OVCAR-5 ovarian 48.1% | OVCAR-4 ovarian 41.4% | SK-OV-3 ovarian 66.3% | IGROV1 ovarian 10.6% | NCI/ADR-RES ovarian 90.1%
active: SK-MEL-2 melanoma -11.3% | SR leukemia 4.45% | RPMI-8226 leukemia 0.0671% | OVCAR-8 ovarian -43.5% | OVCAR-3 ovarian 8.96% | HS 578T breast 8.44%

N#Cc1c(Nc2ccccc2)nn2cc(-c3nc4ccccc4s3)c(N)nc12
inactive: SK-MEL-2 melanoma 97.5% | EKVX NSCLC 71.9% | SN12C renal 89.6% | UO-31 renal 83.4% | TK-10 renal 107% | ACHN renal 59% | CAKI-1 renal 82.6% | CCRF-CEM leukemia 79.2% | MOLT-4 leukemia 93.7% | SR leukemia 74.3% | RPMI-8226 leukemia 91.9% | OVCAR-8 ovarian 70.7% | OVCAR-5 ovarian 88.5% | SK-OV-3 ovarian 90.2% | IGROV1 ovarian 65.5% | OVCAR-3 ovarian 97% | HS 578T breast 64.3% | NCI/ADR-RES ovarian 50.6%
active: OVCAR-4 ovarian -13.7%

N#CC1=C(N)Oc2c(ccc3ccccc23)C1c1ccc([N+](=O)[O-])cc1 (stereo not given)
inactive: SK-MEL-2 melanoma 86% | EKVX NSCLC 76.9% | SN12C renal 90.4% | UO-31 renal 54.7% | TK-10 renal 145% | ACHN renal 90.3% | CAKI-1 renal 41.6% | CCRF-CEM leukemia 66.9% | MOLT-4 leukemia 58.6% | SR leukemia 20.2% | RPMI-8226 leukemia 89.5% | OVCAR-8 ovarian 93.3% | OVCAR-5 ovarian 95.7% | OVCAR-4 ovarian 90.8% | SK-OV-3 ovarian 80% | IGROV1 ovarian 50.4% | OVCAR-3 ovarian 76.5% | HS 578T breast 87.5% | NCI/ADR-RES ovarian 52.8%

COc1ccccc1C(C[N+](=O)[O-])c1c(-c2ccccc2)[nH]c2cc(C)ccc12 (stereo not given)
inactive: SK-MEL-2 melanoma 62.8% | EKVX NSCLC 71.7% | SN12C renal 77.9% | UO-31 renal 57.2% | TK-10 renal 118% | ACHN renal 73.4% | CAKI-1 renal 38.1% | CCRF-CEM leukemia 54.4% | MOLT-4 leukemia 53% | SR leukemia 24.2% | RPMI-8226 leukemia 61.5% | OVCAR-8 ovarian 75.3% | OVCAR-5 ovarian 89.5% | OVCAR-4 ovarian 81.7% | SK-OV-3 ovarian 88.6% | IGROV1 ovarian 53.6% | OVCAR-3 ovarian 76.1% | HS 578T breast 83% | NCI/ADR-RES ovarian 50.1%

CC(C)C1C2=C(NCCN1C(=O)Cc1ccccc1)C(C)(C)N(Cc1ccccc1)C2=O (stereo not given)
inactive: SK-MEL-2 melanoma 94.3% | EKVX NSCLC 94.5% | SN12C renal 98.5% | UO-31 renal 87.3% | TK-10 renal 97.3% | ACHN renal 101% | CAKI-1 renal 84.2% | CCRF-CEM leukemia 111% | MOLT-4 leukemia 96.8% | SR leukemia 106% | RPMI-8226 leukemia 102% | OVCAR-8 ovarian 100% | OVCAR-5 ovarian 102% | OVCAR-4 ovarian 104% | SK-OV-3 ovarian 93.5% | IGROV1 ovarian 98.8% | OVCAR-3 ovarian 102% | HS 578T breast 103% | NCI/ADR-RES ovarian 99%

Cc1[nH]c(C(=O)Nc2ccccc2OCc2cccc(C(=O)NCCN)c2)c(Cl)c1Cl
active: SR leukemia -15.8%
inactive: SK-MEL-2 melanoma 107% | EKVX NSCLC 89.1% | SN12C renal 58% | UO-31 renal 75% | TK-10 renal 138% | ACHN renal 101% | CAKI-1 renal 85.6% | CCRF-CEM leukemia 25.1% | MOLT-4 leukemia 40.3% | RPMI-8226 leukemia 30.1% | OVCAR-8 ovarian 37.9% | OVCAR-5 ovarian 104% | OVCAR-4 ovarian 98.1% | SK-OV-3 ovarian 108% | IGROV1 ovarian 71.1% | OVCAR-3 ovarian 76.4% | HS 578T breast 92.6% | NCI/ADR-RES ovarian 94.3%

CC(=O)OCC(=O)C1(O)C(C)CC2C3C=C(C)C4=Cc5c(cnn5-c5ccccc5)CC4(C)C3C(O)CC21C (stereo not given)
active: UO-31 renal -11.6% | MOLT-4 leukemia 9.2% | SR leukemia 2.76% | RPMI-8226 leukemia -18.3%
inactive: SK-MEL-2 melanoma 25.1% | EKVX NSCLC 27% | SN12C renal 33.5% | TK-10 renal 38.7% | ACHN renal 22.8% | CAKI-1 renal 21.3% | CCRF-CEM leukemia 10.6% | OVCAR-8 ovarian 44.9% | OVCAR-5 ovarian 25.3% | OVCAR-4 ovarian 43.2% | SK-OV-3 ovarian 43.1% | OVCAR-3 ovarian 11.5%
